Test results as given in PubChem BioAssay.
Active and inactive are the calls of the source.

Target: Dihydroorotate dehydrogenase (quinone), mitochondrial (Plasmodium falciparum (isolate 3D7)) (UniProt Q08210)
Experiment: PfDHODH enzyme inhibitors, primary screen, biochemical, C-terminal His tag, absorbance 600 nm (AID 1175);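 note: recombinant parasite enzyme with a five histidine tag at its C terminus; test concentration not given here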
Settings: DCIP absorbance 600 nm, higher = more signal, called active from +8 up or from −8 down

Dihydroorotate dehydrogenase (quinone), mitochondrial (Plasmodium falciparum (isolate 3D7)), sequence (Q08210 whole entry, looked up): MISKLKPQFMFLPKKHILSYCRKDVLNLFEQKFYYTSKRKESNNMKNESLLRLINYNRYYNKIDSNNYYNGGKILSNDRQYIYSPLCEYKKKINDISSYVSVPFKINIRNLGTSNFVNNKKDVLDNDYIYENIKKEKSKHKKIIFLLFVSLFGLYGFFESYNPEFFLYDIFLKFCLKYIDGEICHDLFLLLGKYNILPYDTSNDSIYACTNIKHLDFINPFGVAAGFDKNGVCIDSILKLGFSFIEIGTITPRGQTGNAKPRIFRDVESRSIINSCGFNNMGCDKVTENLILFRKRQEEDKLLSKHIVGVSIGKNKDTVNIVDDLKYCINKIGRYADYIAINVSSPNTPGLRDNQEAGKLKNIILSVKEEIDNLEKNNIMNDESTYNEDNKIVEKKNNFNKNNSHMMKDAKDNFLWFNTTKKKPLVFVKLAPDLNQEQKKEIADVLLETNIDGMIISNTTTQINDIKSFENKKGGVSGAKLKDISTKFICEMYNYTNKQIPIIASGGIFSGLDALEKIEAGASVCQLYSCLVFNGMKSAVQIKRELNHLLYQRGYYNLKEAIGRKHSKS

Composite z-score, inactive:
COc1cc2c(cc1O)C(C1CC1)N(Cc1cccc(OC(F)(F)F)c1)CC2 (stereo unspecified) -3.64
C=CC[C@]1(C(=O)N2CCOCC2)COC(c2ccc(OCCCO)cc2)=N1 -0.214
C=CC[C@]1(C(=O)N2CCCCC2)N=C(c2ccc(OCCCO)cc2)O[C@H]1c1ccccc1CN=[N+]=[N-] -0.709
COc1ccc(CCNC(=O)[C@@]2(Sc3ccc(C)cc3)CC(=O)N(Cc3ccccc3C(F)(F)F)[C@@H]2c2ccc(CO)cc2I)cc1 -1.6
O=C1N(CCS(=O)(=O)c2ccccc2)c2ccccc2[C@H]2OC(c3ccc(OCCCO)cc3)=N[C@@]12Cc1ccccc1 -0.0331
CCCCC[C@H]1OC[C@@]23C=C(Br)[C@@H](CC12)[C@@]1(CO1)C3=O (stereo partly specified) -0.23
COC(=O)[C@@]1(Cc2ccc(OC)cc2)[C@H]2c3cc(C(=O)N(C)C)n(Cc4ccc(OC(F)(F)F)cc4)c3C[C@H]2CN1C(=O)c1ccccc1 0.546
CCC#CCN(Cc1ccccc1Br)[C@H](/C=C/C1CC1)[C@@H](O)Cc1ccccc1 -0.769
CC[C@@H]1O[Si](C(C)C)(C(C)C)c2c1cc(-c1cc(C)c(OC)c(C)c1)nc2-c1ccc(Oc2ccccc2)cc1 -0.148
CCCNC(=O)[C@@]1(C)c2ccccc2C(=O)N(c2ccc(C)cn2)[C@H]1c1ccc(CO)cc1 -0.281
[N-]=[N+]=Nc1ccccc1[C@@H]1OC(c2ccc(OCCCO)cc2)=N[C@]1(Cc1ccccc1)C(=O)N1CCCCC1 -0.128
